For assay [1], the target named is Myc proto-oncogene protein (Homo sapiens) (UniProt P01106). Description: ATG_Myc_CIS: Attagene CIS-FACTORIAL HepG2 Assay for human Myelocytomatosis (Myc) Proto-Oncogene Transcription Factor (AID 2282990). Conditions: HepG2, Attagene cis-reporter transcription factor activity; actives raise or lower the signal. The essentials: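 Read-out: fluorescent reporter mRNA fragments resolved by capillary electrophoresis after RT-PCR. Human HepG2 liver cells carried transfected cis-element reporter units and were dosed for 24 h. Gain or loss of signal fitted relative to DMSO baseline.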

Assay [2] can be described thus: ATG_NF_kB_CIS: Attagene CIS-FACTORIAL HepG2 Assay for human Nuclear Factor Kappa B (NF-kB) (AID 2282991). Conditions: HepG2 Attagene cis-factorial NF-kB reporter mRNA; actives raise or lower the signal. The essentials:
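Endogenous transcription factor activity in HepG2 was captured via cis-regulated reporter constructs; after 24 h dosing, reporter mRNA was reverse-transcribed, amplified, fluorescently labelled and sized by capillary electrophoresis, with activity fitted bidirectionally relative to DMSO.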

Assay [3] can be described thus: ATG_NRF2_ARE_CIS: Attagene CIS-FACTORIAL HepG2 Assay for human Nuclear Factor Erythroid 2 Related Factor 2 (NFR2) response to Antioxidant Response Elements (ARE) (AID 2282992).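 On AC50: reporter mRNA level measured by RT-PCR and capillary electrophoresis fluorescence.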 Conditions: HepG2 Attagene ARE/NRF2 reporter, transcription factor activity; actives raise or lower the signal. The essentials: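 Fluorescence intensity of reporter-specific cDNA fragments, separated by capillary electrophoresis, reflects mRNA induction in transfected HepG2 cells at 24 h. Activity is fitted bidirectionally, DMSO serving as baseline.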

A short description of assay [4]: ATG_Oct_MLP_CIS: Attagene CIS-FACTORIAL HepG2 Assay for human Octamer-Binding Transcription Factor (Oct) (AID 2282993). Conditions: HepG2 Attagene cis-factorial Oct reporter, mRNA; actives raise or lower the signal. The essentials: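 Read-out: reporter mRNA via RT-PCR plus capillary electrophoresis of 6-FAM-labelled fragments. Transiently transfected HepG2, 24 h exposure, endogenous TF activity on cis elements. Gain or loss of signal fitted relative to DMSO.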

For assay [5], the target named is Cellular tumor antigen p53 (Homo sapiens) (UniProt P04637). Put plainly: ATG_p53_CIS: Attagene CIS-FACTORIAL HepG2 Assay for human p53 Transcription Factor (AID 2282994). Conditions: HepG2 p53 cis-element reporter, Attagene mRNA; actives raise or lower the signal. Summed up: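 Transiently transfected HepG2 (multiple cis reporter transcription units); exposure 24 h; reporter RNA via RT-PCR, 6-FAM extension, 2 h HpaI digest at 37 C, CE detection; DMSO baseline.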

The nature of assay [6]: BSK_3C_TissueFactor: BioMAP Diversity Plus: 3C Assay for Tissue Factor Biomarker Activity (AID 2282997). The note with it: BioMAP 3C HUVEC, tissue factor biomarker readout; actives raise or lower the signal. Summed up:
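Cells used were primary human umbilical vein endothelial cells. They were dosed with chemical, and after 24 h Tissue Factor was quantified by ELISA. Curves were fitted bidirectionally with DMSO as baseline.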

Assay [7] in a line: BSK_3C_uPAR: BioMAP Diversity Plus: 3C Assay for Urokinase-type plasminogen activator receptor (uPAR) Biomarker Activity (AID 2282998). The note with it: BioMAP 3C HUVEC, uPAR biomarker ELISA; actives raise or lower the signal. The essentials:
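HUVEC primary cells; 24 h post-dose; uPAR by ELISA; gain or loss of signal fitted bidirectionally vs DMSO baseline.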
On the technique in general: An ELISA detects its analyte on a solid surface through an enzyme-linked reagent.

A short description of assay [8]: BSK_4H_Eotaxin3: BioMAP Diversity Plus: 4H Assay for Eotaxin 3 Biomarker Activity (AID 2283000).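 On outcome: CCL26 protein level quantified by ELISA in parallel with SRB cytotoxicity check.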 The note with it: primary human endothelial cells (HUVEC); actives raise or lower the signal. Summed up: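 Endothelial primary cells (human umbilical vein) exposed to compound for 24 h. ELISA detection of Eotaxin-3.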
Assay [9] in a line: BSK_3C_Proliferation: Cell Proliferation Assessment in the BioMAP Diversity Plus: 3C Assay (AID 2283006).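 On AC50: potency may reflect either rise or fall in cell number versus DMSO.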 Conditions: primary human endothelial cells (HUVEC). The essentials: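 Cells (human umbilical vein endothelial, sub-confluent) receive test chemical; after 48 h they are fixed in 10% trichloroacetic acid, stained with 0.1% SRB and read at 560 nm. Activity is referenced to DMSO, fitting increases and decreases.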

The target in assay [10] is Nuclear receptor subfamily 1 group I member 2 (Homo sapiens) (UniProt O75469). Description: ATG_PXR_TRANS: Attagene TRANS-FACTORIAL HepG2 Assay for human Pregnane X Receptor (PXR) (AID 2283008; active means hit-call score of the fitted dose curve at least 0.9, where 1 is the maximum). The essentials: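 Transient HepG2 transfectants carrying multiplexed reporter transcription units; PXR activity read through a Gal4 chimera. 24 h exposure. RT-PCR/CE fluorescence; upward curve fit referenced to DMSO.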

In assay [11] the target is human Retinoic Acid Receptor gamma (RARg), RARG (gene 5916) (UniProt P13631). Description: ATG_RARg_TRANS: Attagene TRANS-FACTORIAL HepG2 Assay for human Retinoic Acid Receptor gamma (RARg) (AID 2283009; active means hit-call score of the fitted dose curve at least 0.9, where 1 is the maximum). Summed up:
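TRANS format measured activity of exogenous NR-GAL4 fusion (RARg) in transfected HepG2 liver cells after 24 h dosing. Induced reporter RNA was detected by RT-PCR/capillary electrophoresis fluorescence, analysed in the positive direction against DMSO.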

Assay [12] is described as follows: BSK_3C_VCAM1: BioMAP Diversity Plus: 3C Assay for Vascular cell adhesion molecule 1 (VCAM1) Biomarker Activity (AID 2282999). The note with it: BioMAP 3C HUVEC, VCAM1 ELISA, cytokine-stimulated; actives raise or lower the signal. The essentials: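 HUVEC primary cells, 24 h compound exposure; VCAM-1 by ELISA; gain/loss of signal fitted bidirectionally vs DMSO baseline.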

Assay [13] concerns the target human Peroxisome Proliferator-activated Receptor delta (PPARd), PPARD (gene 5467) (UniProt Q03181). Description: ATG_PPARd_TRANS: Attagene TRANS-FACTORIAL HepG2 Assay for human Peroxisome Proliferator-activated Receptor delta (PPARd) (AID 2283002; active means hit-call score of the fitted dose curve at least 0.9, where 1 is the maximum). The essentials:
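Read-out: reporter mRNA induction, quantified by fluorescent RT-PCR products resolved by capillary electrophoresis. Human HepG2 liver cells carried transiently transfected Gal4-UAS reporter constructs with chimeric NR-Gal4 fusions. Cells were dosed for 24 h; DMSO served as baseline.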

Assay [14] has as its target human Peroxisome Proliferator-activated Receptor alpha (PPARa), PPARA (gene 5465) (UniProt Q07869). Description: ATG_PPARa_TRANS: Attagene TRANS-FACTORIAL HepG2 Assay for human Peroxisome Proliferator-activated Receptor alpha (PPARa) (AID 2283001; active means hit-call score of the fitted dose curve at least 0.9, where 1 is the maximum). Summed up:
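HepG2, transient MRTU transfection, 24 h treatment. RT-PCR → FAM labelling → capillary electrophoresis. Fit vs DMSO, positive direction.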

Read-out in assay [15]: Intercellular Adhesion Molecule 1 (ICAM1), ICAM1 (gene 3383)
Put plainly: BSK_3C_ICAM1: BioMAP Diversity Plus: 3C Assay for Intercellular Adhesion Molecule 1 (ICAM1) Biomarker Activity (AID 2283003). The note with it: primary human endothelial cells (HUVEC); actives raise or lower the signal. The essentials: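 Chemicals are dosed onto primary human umbilical vein endothelium (3C system). After 24 h, ICAM-1 is measured by ELISA, and responses are fitted bidirectionally relative to DMSO.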

Assay [16] deals with human Retinoic Acid Receptor beta (RARb), RARB (gene 5915) (UniProt P10826). Put plainly: ATG_RARb_TRANS: Attagene TRANS-FACTORIAL HepG2 Assay for human Retinoic Acid Receptor beta (AID 2283004; active means hit-call score of the fitted dose curve at least 0.9, where 1 is the maximum). Summed up:
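HepG2, transient MRTU transfection, NR–Gal4 chimera, 24 h treatment; RT-PCR plus CE fluorescence detection of reporter mRNA; gain of signal vs DMSO.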

The target in assay [17] is human RAR-related Orphan Receptor gamma (RORg), RORC (gene 6097) (UniProt P51449). Put plainly: ATG_RORg_TRANS: Attagene TRANS-FACTORIAL HepG2 Assay for human RAR-related Orphan Receptor gamma (RORg) (AID 2283011; active means hit-call score of the fitted dose curve at least 0.9, where 1 is the maximum). Summed up: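 Activity is scored as increase in GAL4-UAS reporter mRNA over DMSO, detected by fluorescent RT-PCR and capillary electrophoresis in HepG2 cells transiently expressing a RORg-Gal4 chimera, 24 h after dosing.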

Assay [18] deals with human RAR-related Orphan Receptor beta (RORb), RORB (gene 6096) (UniProt Q92753). Description: ATG_RORb_TRANS: Attagene TRANS-FACTORIAL HepG2 Assay for human RAR-related Orphan Receptor beta (RORb) (AID 2283010; active means hit-call score of the fitted dose curve at least 0.9, where 1 is the maximum). The essentials:
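Transfect HepG2 with multiple GAL4-UAS reporter transcription units; dose chemicals for 24 h; isolate RNA, reverse-transcribe and PCR-amplify reporter sequences; label, digest and resolve fragments by capillary electrophoresis; fit increases relative to DMSO.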

The target in assay [19] is Retinoic acid receptor alpha (Homo sapiens) (UniProt P10276). Put plainly: ATG_RARa_TRANS: Attagene TRANS-FACTORIAL HepG2 Assay for human Retinoic Acid Receptor alpha (RARa) (AID 2283005; active means hit-call score of the fitted dose curve at least 0.9, where 1 is the maximum). The essentials: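 HepG2 transiently transfected with multiplex GAL4-UAS reporter units including a human RARa–GAL4 chimera; 24 h compound exposure. Reporter mRNA quantified by RT-PCR, 6-FAM labeling and capillary electrophoresis; gain of signal versus DMSO.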

Assay [20] has as its target Peroxisome proliferator-activated receptor gamma (Homo sapiens) (UniProt P37231). Description: ATG_PPARg_TRANS: Attagene TRANS-FACTORIAL HepG2 Assay for human Peroxisome Proliferator-activated Receptor-gamma (PPARg) (AID 2283007; active means hit-call score of the fitted dose curve at least 0.9, where 1 is the maximum). Summed up:
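A TRANS-format multiplexed reporter assay measures activity of an exogenous chimeric NR-Gal4 protein in HepG2 cells. After 24 h of chemical exposure, reporter transcripts are amplified, fluorescently labelled and sized by capillary electrophoresis, with gain of signal scored against DMSO.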

Records with an inconclusive call do not appear. Calls of active or inactive are those of the source. How the source made its calls, unless noted: active means hit-call score of the fitted dose curve at least 0.9, where 1 is the maximum; inactive means score below 0.9.

Chain of Cellular tumor antigen p53 (Homo sapiens) (P04637 whole entry, looked up): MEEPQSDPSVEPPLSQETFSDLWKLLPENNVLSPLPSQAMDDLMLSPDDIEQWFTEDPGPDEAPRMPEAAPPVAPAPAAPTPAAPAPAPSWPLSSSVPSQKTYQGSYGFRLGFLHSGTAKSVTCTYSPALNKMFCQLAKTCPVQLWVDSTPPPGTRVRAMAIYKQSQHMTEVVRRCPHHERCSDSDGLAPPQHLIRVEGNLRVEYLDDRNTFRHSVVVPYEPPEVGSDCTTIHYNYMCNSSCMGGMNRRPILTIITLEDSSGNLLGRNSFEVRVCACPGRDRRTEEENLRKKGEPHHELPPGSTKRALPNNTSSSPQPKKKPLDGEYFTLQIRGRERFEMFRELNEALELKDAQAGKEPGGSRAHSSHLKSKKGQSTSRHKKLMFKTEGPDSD
Chain of human RAR-related Orphan Receptor gamma (RORg), RORC (gene 6097) (P51449 whole entry, looked up, the tested form may be a part): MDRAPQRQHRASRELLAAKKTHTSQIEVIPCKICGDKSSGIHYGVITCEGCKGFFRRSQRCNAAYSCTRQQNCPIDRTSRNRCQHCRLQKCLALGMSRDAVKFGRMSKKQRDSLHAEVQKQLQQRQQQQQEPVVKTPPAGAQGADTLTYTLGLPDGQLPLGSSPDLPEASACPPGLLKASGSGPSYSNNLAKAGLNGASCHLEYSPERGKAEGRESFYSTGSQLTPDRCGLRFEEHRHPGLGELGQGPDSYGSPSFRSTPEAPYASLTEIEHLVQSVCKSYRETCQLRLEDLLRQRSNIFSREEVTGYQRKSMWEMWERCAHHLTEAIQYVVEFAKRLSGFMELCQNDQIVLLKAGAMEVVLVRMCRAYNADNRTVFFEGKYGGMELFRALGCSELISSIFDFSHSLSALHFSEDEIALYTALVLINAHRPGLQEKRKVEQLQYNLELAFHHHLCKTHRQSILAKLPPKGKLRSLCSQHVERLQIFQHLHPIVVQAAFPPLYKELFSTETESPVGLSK
Chain of human Peroxisome Proliferator-activated Receptor delta (PPARd), PPARD (gene 5467) (Q03181 whole entry, looked up, the tested form may be a part): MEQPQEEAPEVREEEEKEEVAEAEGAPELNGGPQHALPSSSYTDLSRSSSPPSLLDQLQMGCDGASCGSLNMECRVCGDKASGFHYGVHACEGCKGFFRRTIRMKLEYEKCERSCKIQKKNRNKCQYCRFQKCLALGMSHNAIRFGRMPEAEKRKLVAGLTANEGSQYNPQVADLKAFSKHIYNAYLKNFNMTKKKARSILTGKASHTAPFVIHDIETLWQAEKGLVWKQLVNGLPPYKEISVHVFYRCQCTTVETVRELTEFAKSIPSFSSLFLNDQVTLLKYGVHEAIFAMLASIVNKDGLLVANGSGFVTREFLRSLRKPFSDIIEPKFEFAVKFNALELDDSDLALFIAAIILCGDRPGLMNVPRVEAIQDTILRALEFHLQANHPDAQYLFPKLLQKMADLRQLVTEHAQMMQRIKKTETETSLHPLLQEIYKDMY
Chain of human Retinoic Acid Receptor gamma (RARg), RARG (gene 5916) (P13631 whole entry, looked up, the tested form may be a part): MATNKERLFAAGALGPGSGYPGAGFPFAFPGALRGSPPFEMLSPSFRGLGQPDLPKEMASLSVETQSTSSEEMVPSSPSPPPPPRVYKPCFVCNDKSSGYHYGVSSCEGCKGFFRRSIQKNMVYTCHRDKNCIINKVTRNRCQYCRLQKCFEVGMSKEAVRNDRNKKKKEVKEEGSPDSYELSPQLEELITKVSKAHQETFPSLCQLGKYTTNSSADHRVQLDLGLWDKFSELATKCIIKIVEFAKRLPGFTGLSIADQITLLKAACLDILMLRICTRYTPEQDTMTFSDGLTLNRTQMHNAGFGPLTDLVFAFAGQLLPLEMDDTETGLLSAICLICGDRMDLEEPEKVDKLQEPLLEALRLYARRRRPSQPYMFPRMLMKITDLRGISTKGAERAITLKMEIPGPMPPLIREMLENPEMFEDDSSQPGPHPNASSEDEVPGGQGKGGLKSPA
Chain of Myc proto-oncogene protein (Homo sapiens) (P01106 whole entry, looked up, the tested form may be a part): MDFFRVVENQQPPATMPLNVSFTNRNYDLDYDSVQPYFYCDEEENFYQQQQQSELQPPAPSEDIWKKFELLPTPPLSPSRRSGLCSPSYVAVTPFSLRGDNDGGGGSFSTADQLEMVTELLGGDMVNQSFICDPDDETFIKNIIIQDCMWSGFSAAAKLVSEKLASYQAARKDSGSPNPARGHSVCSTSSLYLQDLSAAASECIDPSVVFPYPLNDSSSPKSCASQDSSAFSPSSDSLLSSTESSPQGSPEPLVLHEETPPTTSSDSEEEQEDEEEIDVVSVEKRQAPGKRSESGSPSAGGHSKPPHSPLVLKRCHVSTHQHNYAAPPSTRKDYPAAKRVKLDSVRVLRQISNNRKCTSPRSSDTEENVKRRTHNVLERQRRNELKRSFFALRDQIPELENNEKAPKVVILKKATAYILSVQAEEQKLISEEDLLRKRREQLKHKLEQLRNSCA
Chain of human Retinoic Acid Receptor beta (RARb), RARB (gene 5915) (P10826 whole entry, looked up, the tested form may be a part): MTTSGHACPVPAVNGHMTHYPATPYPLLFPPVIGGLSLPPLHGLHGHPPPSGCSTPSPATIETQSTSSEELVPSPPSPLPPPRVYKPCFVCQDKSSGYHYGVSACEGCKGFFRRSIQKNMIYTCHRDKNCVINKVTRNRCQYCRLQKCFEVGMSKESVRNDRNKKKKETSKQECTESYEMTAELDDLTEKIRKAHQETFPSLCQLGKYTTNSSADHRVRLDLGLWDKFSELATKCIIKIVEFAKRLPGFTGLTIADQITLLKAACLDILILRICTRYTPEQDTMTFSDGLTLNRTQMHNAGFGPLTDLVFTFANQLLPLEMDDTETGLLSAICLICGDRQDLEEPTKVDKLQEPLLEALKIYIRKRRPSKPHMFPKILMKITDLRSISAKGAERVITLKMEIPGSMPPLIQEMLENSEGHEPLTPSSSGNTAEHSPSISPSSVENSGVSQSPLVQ
Chain of Nuclear receptor subfamily 1 group I member 2 (Homo sapiens) (O75469 whole entry, looked up, the tested form may be a part): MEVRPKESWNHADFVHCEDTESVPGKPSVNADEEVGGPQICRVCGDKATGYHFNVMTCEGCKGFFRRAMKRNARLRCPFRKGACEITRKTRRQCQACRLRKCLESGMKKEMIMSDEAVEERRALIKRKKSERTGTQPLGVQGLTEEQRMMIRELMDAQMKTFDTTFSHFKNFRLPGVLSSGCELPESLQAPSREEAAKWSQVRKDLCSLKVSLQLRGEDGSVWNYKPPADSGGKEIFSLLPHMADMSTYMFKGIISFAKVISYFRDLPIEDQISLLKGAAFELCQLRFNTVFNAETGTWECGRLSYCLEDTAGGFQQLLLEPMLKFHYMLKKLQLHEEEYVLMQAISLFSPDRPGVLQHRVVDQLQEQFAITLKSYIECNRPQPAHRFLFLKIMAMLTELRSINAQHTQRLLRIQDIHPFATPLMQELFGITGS
Chain of human Peroxisome Proliferator-activated Receptor alpha (PPARa), PPARA (gene 5465) (Q07869 whole entry, looked up): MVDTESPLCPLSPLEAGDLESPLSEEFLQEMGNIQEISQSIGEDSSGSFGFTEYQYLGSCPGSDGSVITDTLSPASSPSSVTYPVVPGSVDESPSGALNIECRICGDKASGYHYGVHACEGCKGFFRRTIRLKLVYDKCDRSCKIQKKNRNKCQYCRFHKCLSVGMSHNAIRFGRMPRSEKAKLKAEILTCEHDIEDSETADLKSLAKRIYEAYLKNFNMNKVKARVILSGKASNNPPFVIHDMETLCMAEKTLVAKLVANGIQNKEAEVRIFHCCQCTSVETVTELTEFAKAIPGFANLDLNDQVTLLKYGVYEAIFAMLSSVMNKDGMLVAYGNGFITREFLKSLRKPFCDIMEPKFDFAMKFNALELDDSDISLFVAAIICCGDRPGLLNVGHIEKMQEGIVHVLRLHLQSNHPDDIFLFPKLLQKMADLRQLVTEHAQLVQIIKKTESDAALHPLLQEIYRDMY
Chain of Retinoic acid receptor alpha (Homo sapiens) (P10276 whole entry, looked up, the tested form may be a part): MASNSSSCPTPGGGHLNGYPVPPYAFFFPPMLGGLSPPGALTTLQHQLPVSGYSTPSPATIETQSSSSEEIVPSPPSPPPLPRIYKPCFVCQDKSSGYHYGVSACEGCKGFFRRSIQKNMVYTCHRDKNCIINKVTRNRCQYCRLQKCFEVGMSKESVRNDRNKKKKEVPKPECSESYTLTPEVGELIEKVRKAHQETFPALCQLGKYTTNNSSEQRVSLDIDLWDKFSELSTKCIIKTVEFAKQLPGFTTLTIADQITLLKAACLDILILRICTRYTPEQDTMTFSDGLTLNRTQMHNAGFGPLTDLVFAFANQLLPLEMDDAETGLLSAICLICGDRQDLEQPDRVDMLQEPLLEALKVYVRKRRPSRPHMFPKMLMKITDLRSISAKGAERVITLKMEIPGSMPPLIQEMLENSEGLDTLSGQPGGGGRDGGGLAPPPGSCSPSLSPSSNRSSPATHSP
Chain of human RAR-related Orphan Receptor beta (RORb), RORB (gene 6096) (Q92753 whole entry, looked up, the tested form may be a part): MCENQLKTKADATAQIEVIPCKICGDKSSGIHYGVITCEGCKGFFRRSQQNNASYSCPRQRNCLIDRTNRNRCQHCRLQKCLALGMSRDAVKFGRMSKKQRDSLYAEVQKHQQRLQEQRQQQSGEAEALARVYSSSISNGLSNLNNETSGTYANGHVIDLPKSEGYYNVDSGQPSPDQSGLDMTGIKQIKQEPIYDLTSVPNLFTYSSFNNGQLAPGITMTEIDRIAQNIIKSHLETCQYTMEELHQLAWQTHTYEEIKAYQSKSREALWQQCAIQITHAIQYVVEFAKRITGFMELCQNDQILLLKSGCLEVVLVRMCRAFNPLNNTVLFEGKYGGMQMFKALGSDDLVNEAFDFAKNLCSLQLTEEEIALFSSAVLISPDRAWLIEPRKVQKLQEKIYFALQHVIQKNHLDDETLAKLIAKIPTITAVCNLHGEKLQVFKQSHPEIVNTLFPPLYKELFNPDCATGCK

As usually defined, the AC50 is the midpoint of the concentration-response curve, whichever way the signal moves. Regarding `O=P(OC(CCl)CCl)(OC(CCl)CCl)OC(CCl)CCl`, the AC50 in assay [1] was 143 µM (active); in assay [4], 103 µM (active); in assay [5], 39.3 µM (active); in [6], 8.26 µM (active); in assay [9], 10.6 µM (active); in assay [10], 0.377 µM (active). Also, the call in [2], in assay [3], in [7], in assay [8] and in assay [11] was inactive.
Turning to `CN(C)c1ccc(N=NS(=O)(=O)O)cc1`, the call in assay [1], in assay [5], in [7], in [8], in [13] and in assay [9] was inactive. In addition, the compound was classed as inactive in [10]. Besides, the AC50 in assay [3] is 54 µM (active); in [4] it was 130 µM (active); in assay [6], 5.79 µM (active); in assay [12], 6.47 µM (active).
For the compound `O=C(O)CC(O)C(=O)O` (configuration not stated), the compound was classed as inactive in assay [1], in assay [3], in assay [4], in assay [5], in assay [6] and in [7]. Further, the call in [14], in assay [15], in assay [16], in assay [9], in assay [10] and in assay [11] was inactive.
As for `CCC(C)(C)C(=O)O[C@H]1C[C@@H](C)C=C2C=C[C@H](C)[C@H](CC[C@@H]3C[C@@H](O)CC(=O)O3)[C@H]21`, the call in assay [1], in assay [3], in assay [4], in assay [5], in [13] and in assay [11] was inactive. Also, the compound was classed as inactive in assay [17]. Moreover, the AC50 was 20 µM (active) in assay [6]; 16.9 µM (active) in assay [7]; 29.9 µM (active) in [12]; 34.5 µM (active) in [8]; 4.32 µM (active) in [9].
With `Cc1ccc(N)cc1O`, the result in assay [1], in assay [4], in assay [5], in [6], in assay [7] and in [14] was inactive. Also, the call in [13], in [15], in [16], in assay [9], in [10] and in [18] was inactive. In addition, the result in assay [17] was inactive. In [3], the AC50 is 22.3 µM (active).
Take `CC1(C)C(=O)N(Br)C(=O)N1Br`: the result in assay [1], in assay [4], in [5], in assay [6], in [7] and in [8] was inactive. Also, the outcome in assay [13] and in [9] was inactive. Moreover, the concentration at half-maximal activity (AC50) in assay [3] is 52.4 µM (active).
In the case of `CCCCCCc1ccc(O)cc1O`, the compound was classed as inactive in [1], in [5] and in assay [10]. The AC50 was 24.3 µM (active) in assay [3]; 50.9 µM (active) in [4]; 33.8 µM (active) in assay [6]; 31.8 µM (active) in assay [7]; 30.2 µM (active) in assay [9].
For the compound `Cc1ccc(S(=O)(=O)O)cc1C`, the outcome in assay [1], in assay [3], in assay [4], in assay [5], in assay [6] and in [7] was inactive. In addition, the result in [8], in assay [13], in [15], in [16], in assay [19] and in assay [9] was inactive. Further, the compound was called inactive in assay [20] and in assay [10].
With `COc1ccc2sc(C(=O)Nc3nnn[nH]3)c(OC(C)C)c2c1`, the call in [1], in assay [13], in assay [10] and in assay [17] was inactive. The concentration at half-maximal activity (AC50) in assay [3] was 70.2 µM (active); in [4] it was 155 µM (active); in [5], 71.4 µM (active); in [6], 22.5 µM (active); in assay [7], 5.51 µM (active); in [15], 26.4 µM (active). In addition, the AC50 in assay [9] was 9.42 µM (active).

The values are drawn from PubChem BioAssay (EPA / NIEHS).
